Screens deposited in PubChem BioAssay by several laboratories.
The list is not random: actives were taken first. Their share in the collection is about 2.3%.
BCLXL inh: inhibitors of human Bcl-xL; GST-Bcl-xL / FITC-Bim BH3 peptide fluorescence polarization; inhibition, % at 10.9 µM; Q07817; 320,000 tested, 0.7% active;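 active means inhibition above the mean of all tested compounds plus 3 SD, cutoff set per campaign, cut at about 30% in these data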;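 further: inhibitors lower millipolarization by displacing the labeled peptide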
GLD-1 RNA inh: GLD-1-TGE RNA interaction inhibition (C. elegans). 320,000 tested, 0.44% active. inhibition, % at 5.96 µM. Q17339. purified GLD-1 + fluorescein TGE RNA, fluorescence polarization;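 active means percent inhibition above a per-plate cutoff, the plate mean of test compounds plus 3 SD, cut at about 30% in these data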
Target sequence (Q17339 whole entry, looked up): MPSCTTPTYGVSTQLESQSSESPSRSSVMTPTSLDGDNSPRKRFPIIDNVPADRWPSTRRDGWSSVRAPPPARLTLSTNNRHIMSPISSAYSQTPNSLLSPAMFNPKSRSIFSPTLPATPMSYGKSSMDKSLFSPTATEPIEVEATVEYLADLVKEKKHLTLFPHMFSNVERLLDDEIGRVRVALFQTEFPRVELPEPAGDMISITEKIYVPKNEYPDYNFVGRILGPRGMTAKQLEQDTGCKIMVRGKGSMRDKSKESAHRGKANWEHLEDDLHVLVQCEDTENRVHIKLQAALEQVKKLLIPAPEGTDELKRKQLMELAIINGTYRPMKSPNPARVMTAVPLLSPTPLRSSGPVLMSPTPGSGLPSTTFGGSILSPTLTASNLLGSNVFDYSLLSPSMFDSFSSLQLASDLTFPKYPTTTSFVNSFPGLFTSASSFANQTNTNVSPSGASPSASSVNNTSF
Mcl1 Noxa PPI: Mcl-1/Noxa interaction inhibition. AID 1022. 220,000 tested, 1.5% active. Q07820. TR-FRET Mcl-1/Noxa peptide binding, 2 h. inhibition, % at 21.7 µM;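 active means compounds that cut the protein-peptide binding signal by more than 50% relative to plate controls in a single-dose test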;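 further: His-tagged Mcl-1 with rhodamine Noxa BH3 peptide and terbium anti-His antibody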
Mcl-1 Bim block: disrupts Bim peptide binding to human Mcl-1 | AID 1009 | Q07820 | Bead-based flow cytometry, Bim peptide-Mcl-1 binding | 190,000 tested, 0.1% active | inhibition, % at 10 µM; in the data active means inhibition above about 40%
MCL1 BIM primary: disrupts human MCL1 binding to BIM-BH3 peptide. Q07820. GST-MCL1 / FITC-Bim-BH3 fluorescence polarization. inhibition, % at 10.9 µM. 320,000 tested, 0.68% active. AID 2057;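 active means inhibition above the mean inhibition of all tested compounds plus 3 SD, set per campaign, cut at about 40% in these data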;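 further: higher means more loss of mP so more displacement of Bim peptide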
Mcl1-Bid inh: disrupts binding of human Mcl-1 to Bid peptide; TR-FRET Mcl-1/Bid-Dy647 peptide binding, 1536-well; 220,000 tested, 0.97% active; inhibition, % at 21.7 µM; AID 1021;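 active means compounds that cut the binding signal by more than half at the single screening dose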;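 further: His-tagged Mcl-1 with europium anti-His antibody binding Bid BH3 peptide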
Bcl-xL conf: counter-screen for MCL1 inhibitors: confirmation of human Bcl-xL inhibitors; 1,700 tested, 54% active; shares compounds with MCL1 BIM primary; inhibition, % at 10.9 µM; GST-Bcl-xL / FITC-Bim BH3 peptide FP binding;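 active means inhibition above a cutoff equal to the mean inhibition of all tested compounds plus 3 SD, cut at about 30% in these data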
MCL1 BIM confirm: confirmation of human MCL1 and BIM-BH3 interaction inhibitors | 1,700 tested, 61% active | shares compounds with MCL1 BIM primary | GST-MCL1 / FITC-Bim-BH3 fluorescence polarization | inhibition, % at 10.9 µM;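 active means inhibition above the average of all tested compounds plus 3 SD, cut at about 40% in these data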
A number is an active result; – = inactive; · = no result given.

SMILES | BCLXL inh | GLD-1 RNA inh | Mcl1 Noxa PPI | Mcl-1 Bim block | MCL1 BIM primary | Mcl1-Bid inh | Bcl-xL conf | MCL1 BIM confirm
O=C(c1ccccc1)c1c2c(cc3sc4ccccc4[n+]13)-c1cccc3cccc-2c13 | 95.0 | 54.7 | – | – | 116.3 | – | 62.3 | 70.7
NC(N)=NS(=O)(=O)c1ccc(NC(=S)NC(=O)/C=C/c2ccco2)cc1 | – | – | – | – | – | – | · | ·
O=C(Nc1ccc([N+](=O)[O-])cc1)c1ccc(S(=O)(=O)N2CCCC2)cc1 | – | – | · | · | 58 | · | – | –
O=C1NC(=S)N/C1=C\c1ccc(N2CCOCC2)cc1 | – | – | – | – | – | – | · | ·
O=C1C(=Cc2cccn2-c2ccc(O)cc2)C(=O)c2ccccc21 | 169.1 | 60.8 | – | – | 199.4 | 69.5 | 151.8 | 190.3
COc1ccc(-c2oc3ccccc3c2C(=O)OCc2ccccc2)cc1 | – | – | · | · | – | · | · | ·
CCOC(=O)NC1(Nc2ccc(C)cc2)Oc2ccccc2O1 | – | – | – | – | 58 | – | 41 | 46
CC(N=Cc1cccc(O)c1O)c1ccccc1 (stereo unspecified) | 33.3 | – | 51.8 | – | 66.1 | – | 32.4 | 71.3
O=C(CNC(=O)Cc1ccccc1)N=Nc1c(O)[nH]c2ccccc12 | – | – | · | · | – | · | · | ·
CCOC(=O)C1=C(CSc2nc3c(cc2C#N)CN(C)CC3)OC(N)=C(C#N)C1c1ccncc1 (stereo unspecified) | 114.4 | 61.0 | – | – | 143.4 | – | 107.9 | 119.0
CCn1ccnc1CN(C)C(=O)C1CCC(=O)N(Cc2cccc(F)c2)C1 (stereo unspecified) | – | – | · | · | – | · | · | ·
CC(=O)n1cc([C@H]2C=C(C(=O)N3CCN(Cc4ccccc4)CC3)O[C@@H](OCCCCO)C2)c2ccccc21 | – | – | – | – | 70 | – | – | –
NC(=O)CN1C(=O)C(=O)N(Cc2cccc(C(F)(F)F)c2)C1=O | – | – | · | · | – | · | · | ·
CCC(=O)Nc1ccc2nc3c(=O)[nH]c(=S)[nH]c3nc2c1 | 61 | – | · | · | 98 | · | 107 | 161
CC1CCCCC1NC(=O)Cn1cc([N+](=O)[O-])ccc1=O (stereo unspecified) | – | – | · | · | – | · | · | ·
O=C1CSC(=S)N1/N=C/c1ccc(O)c(O)c1O | 66.0 | – | 100.6 | · | 84.9 | 100.1 | 74.7 | 93.5
O=C(COC(=O)/C=C/c1ccc(Br)o1)Nc1ccc2[nH]c(=O)[nH]c2c1 | – | – | · | · | 68 | · | – | 63
CCNC(=O)COC(=O)c1cc(-c2ccco2)nc2ccccc12 | – | – | 81 | · | 50 | – | – | 76
O=C(NCCOc1ccccc1)c1ccc2c(c1)S(=O)(=O)c1cc(Cl)ccc1C2=O | · | – | · | · | · | · | · | ·
O=[N+]([O-])c1cccc(Oc2cnccn2)c1 | – | – | · | · | 41 | · | – | –
N#Cc1c(-c2ccco2)cc(-c2ccccn2)nc1N | – | – | 66 | – | 43 | – | – | –
COc1ccc(-n2cccc2/C=C2\C(=N)N3N=C(c4ccco4)SC3=NC2=O)cc1 | – | – | 87 | – | 66 | 81 | – | 81
O=S(=O)(O)c1cc(O)c2c(O)c(N=Nc3cc(Cl)ccc3O)c(S(=O)(=O)O)cc2c1 | – | – | · | · | 56.1 | · | 35.9 | 57.4
CC1CN(C(=O)N2c3ccccc3Sc3ccccc32)CC(C)O1 (stereo unspecified) | – | – | – | – | – | – | · | ·
Cc1c(N/C(=N/S(=O)(=O)c2ccc(F)cc2)c2ccccc2)c(=O)n(-c2ccccc2)n1C | – | – | – | – | – | – | · | ·
CC(C)OCCCNC(=O)c1ccc(Br)cc1 | – | – | – | – | – | – | · | ·
